Source: PubChem BioAssay (NCI)
Values joined by “and” are separate entries in the source; they are usually repeats but may differ in a detail not shown here. Identical values can stand only once. The panel holds about 79,000 compounds, 15% with a hit somewhere; the sample as a whole holds those more often. Active and inactive are the calls of the source. Cut-off read from the data, not from the text of the source: active = growth inhibition above about 70%; inactive = the rest.

Assays:
[1] = NCI Yeast Anticancer Drug Screen. Data for the rad50 strain (AID 155);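 note: 0% = growth of vehicle-only cultures of the same strain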; settings: S. cerevisiae rad50 strain growth inhibition, stronger effect = higher value; at 50.0 µM unless noted
Procedure, shortened: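 Compounds were tested on a yeast strain with an engineered DNA damage repair alteration; the reported value is growth inhibition normalised to vehicle treatment.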

[2] = NCI Yeast Anticancer Drug Screen. Data for the mec2-1 strain (AID 157); settings: S. cerevisiae mec2-1 strain, stronger effect = higher value; at 50.0 µM unless noted
Procedure, shortened: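 Growth inhibition is read against vehicle-treated controls after compound exposure of the mec2-1 yeast strain, which is defective in DNA damage repair or cell cycle control.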

[3] = NCI Yeast Anticancer Drug Screen. Data for the sgs1 mgt1 strain (AID 161);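 note: 0% = growth of cultures given vehicle only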; settings: S. cerevisiae sgs1 mgt1 strain, stronger effect = higher value; at 50.0 µM unless noted
Procedure, shortened: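 Growth of a repair-deficient yeast mutant was monitored after compound treatment and expressed as inhibition relative to vehicle-treated cultures.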

[4] = NCI Yeast Anticancer Drug Screen. Data for the cln2 rad14 strain (AID 165);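 note: 0% = growth equal to vehicle treated cultures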; settings: S. cerevisiae cln2 rad14 strain, stronger effect = higher value; at 50.0 µM unless noted
Procedure, shortened: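 Growth inhibition, relative to vehicle-treated controls, is the read-out. The test organism is a yeast strain with defined genetic alterations, cln2 rad14.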

[5] = NCI Yeast Anticancer Drug Screen. Data for the bub3 strain (AID 167); settings: S. cerevisiae bub3 mutant strain, stronger effect = higher value; at 50.0 µM unless noted
Procedure, shortened: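 Growth of a checkpoint-deficient yeast mutant is measured after compound exposure. Values represent inhibition relative to vehicle.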

[6] = NCI Yeast Anticancer Drug Screen. Data for the mlh1 rad18 strain (AID 175); settings: S. cerevisiae mlh1 rad18 strain growth inhibition, stronger effect = higher value; at 50.0 µM unless noted
Procedure, shortened: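 Cells of a genetically altered yeast strain, deficient in DNA damage repair, were treated with compound. Their growth was then compared with that of vehicle-treated cultures to give inhibition.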

Measured: growth inhibition

Nc1nccs1
inactive: [1] -0.45% | [2] -0.65% | [3] 4.75% | [4] 9.4% | [5] -3.15% | [6] 25.7%

CC(C)C(C=O)C(O)(C(F)(F)F)C(F)(F)F (stereo unspecified)
inactive: [1] 2.3% | [2] -2.8% | [3] -30.6% | [4] 13.3% | [5] 22.3% | [6] 0.5%

CC(=O)OCC1COC(c2ccc(C)cc2)O1 (stereo unspecified)
inactive: [1] 12.9% | [2] -2.1% | [3] -13.8% | [4] -2.5% | [5] -4.45% | [6] -11.8%

O=C(OC1CCCCCCC1OC(=O)c1ccc([N+](=O)[O-])cc1)c1ccc([N+](=O)[O-])cc1 (stereo unspecified)
inactive: [1] 7.05% | [2] 1.85% | [3] 6.4% | [4] 11.8% | [5] -4.8% | [6] 1.7%

NCCCOB(OCCCN)OCCCN
inactive: [1] 8.3% | [2] -7.4% | [3] -17.1% | [4] -20.2% | [5] -2.45% | [6] -10.2%

CCOC(=O)NC(=O)c1cn(CCOCCOC(=O)NCCCCCCNC(=O)OCCOCCn2cc(C(=O)NC(=O)OCC)c(=O)[nH]c2=O)c(=O)[nH]c1=O
inactive: [1] 5.05% | [2] 24.2% | [3] 25.6% | [4] 20.1% | [5] -6.9% | [6] 29.6%

CC(C)(CO)CNC(=O)C(C)(C)CO
inactive: [1] 7.8% | [2] 14.1% | [3] -5% | [4] 21.1% | [5] 16.8% | [6] -4.4%

CC(C)c1ccc(C2NC(c3ccccc3)c3c(ccc4ccccc34)O2)cc1 (stereo unspecified)
inactive: [1] 36.9% | [2] -4.85% | [3] 6.1% | [4] 0.5% | [5] -1.6% | [6] -1.65%

CCCCCCCCCCCCCC(=O)OCCC(C)C
inactive: [1] -5.85% | [2] 0.25% | [3] 7.25% | [4] -18.9% | [5] 3.4% | [6] -7.3%

O=C(CC(=O)c1ccc(OC(=O)c2ccccc2)cc1O)c1ccccc1
inactive: [1] -12.7% | [2] -4.95% | [3] -2.8% | [4] -16.1% | [5] 8% | [6] -27.6%

NCCNc1ccccc1
inactive: [1] -32.9% | [2] -62% | [3] -42.2% | [4] 6.6% | [5] -20.4% | [6] -22.9%

CCOCNC(=O)NCC(F)(F)C(F)(F)C(F)(F)C(F)(F)C(F)(F)C(F)(F)C(F)(F)F
inactive: [1] -1.55% | [2] -21.5% | [3] -4.6% | [4] -5.5% | [5] -1.65% | [6] 12.9%

Cc1cc(=O)[nH]c(NN2C(Cl)C(=O)C2c2ccccc2O)n1 (stereo unspecified)
inactive: [1] 16.4% | [2] -31.5% | [3] 13.3% | [4] 2.95% | [5] -9.3% | [6] -13.8%

CO[C@@H]1C2=CC=CC=C[C@H]2n2c(=O)n(-c3ccccc3)c(=O)n21
inactive: [1] -10.2% | [2] 18.6% | [3] 18.4% | [4] -14.4% | [5] -1.15% | [6] 13.2%

O=C(Oc1cc2c(cc1Br)OCO2)c1cccc2ccccc12
inactive: [1] 0.85% | [2] -30.3% | [3] 9.8% | [4] -48.7% | [5] 6.95% | [6] -27.2%

CN(C)c1ccc(C(c2ccc(C(c3ccc(N(C)C)cc3)c3ccc(N(C)C)cc3)cc2)c2ccc(N(C)C)cc2)cc1
inactive: [1] -6.55% | [2] 4.8% | [3] -22.1% | [4] -0.8% | [5] -10.8% | [6] 14.6%

COc1cc(C)cc2c1C(C)(C)CCC2(C)C
inactive: [1] 5.4% | [2] -24.6% | [3] -5.8% | [4] -7.15% | [5] 16% | [6] -0.65%

O=C(O)/C=C/c1cc(Br)sc1Br
inactive: [1] -2.05% | [2] 7.35% | [3] 5% | [4] -11.3% | [5] -0.95% | [6] 19.5%

O=C(/C=C/c1ccccc1)c1ccccc1
inactive: [1] -1.8% and -29.8% | [2] 10.3% and -6.35% | [3] -8.65% and -18.8% | [4] -41% and -36.2% | [5] 21.7% and 1.7% | [6] 14.3% and -22.3%

COc1cccc(N(CN2CC=CC2=O)C(C)=O)c1
inactive: [1] -1.65% | [2] 6.3% | [3] 10.6% | [4] 18.6% | [5] -16.8% | [6] -44.3%

Cn1ccnc1Sc1c([N+](=O)[O-])ncn1C
inactive: [1] 3.3% | [2] 5.95% | [3] 3.25% | [4] 29.3% | [5] 32.5% | [6] 10.4%

COC(=O)CC1(C(=O)OC)NC(=O)c2cc(OC)c(Cl)cc2N1 (stereo unspecified)
inactive: [1] -4.2% | [2] 7.6% | [3] -7.1% | [4] 13.6% | [5] -4.9% | [6] -19.6%

O=C(CC1C(=O)Nc2ccccc2S1=O)Nc1cc(Cl)ccc1Cl (stereo unspecified)
inactive: [1] -14.9% | [2] -24.2% | [3] 3.1% | [4] 8.15% | [5] -4.6% | [6] -6.1%

NC(=S)c1ccc2ccccc2c1
inactive: [1] 9.95% | [2] 13.9% | [3] 15.1% | [4] 6.15% | [5] 15.2% | [6] 9.2%

Nc1cc(N)c(N)cc1N
inactive: [1] -30.1% and -6.2% | [2] 16.8% and -29.1% | [3] 13% and -4.9% | [4] -1.7% and 21.8% | [5] 41.7% and -13.9% | [6] 15% and 8.75%

CCN(CC)CCN=Cc1ccccc1OC
inactive: [1] 15.9% | [2] -29.5% | [3] -3.85% | [4] 3.15% | [5] 11.3% | [6] 15.2%

CC(=O)c1cc2c(cc1O)oc1c(C)ccc(C)c12
inactive: [1] 20.8% | [2] -3.4% | [3] 5.55% | [4] 18.2% | [5] -29.7% | [6] -13.8%

Cc1ccc(C)c(CCCCS(=O)(=O)O)c1
inactive: [1] -27.9% | [2] -8.1% | [3] -5.75% | [4] -40.4% | [5] 1.2% | [6] -7.6%

Nc1ncc2c(=O)[nH][nH]c(=O)c2n1
inactive: [1] 34.9% | [2] 31.6% | [3] 16.6% | [4] 12.4% | [5] 3.4% | [6] -5.5%

COS(=O)(=O)CC(O)(c1ccccc1)c1ccccc1
inactive: [1] 12.7% | [2] -2.3% | [3] 48.8% | [4] -14.6% | [5] -5.8% | [6] 6.05%

CN(C(=O)Nc1ccccc1)c1ccc(O)cc1
inactive: [1] 19.4% | [2] -8.55% | [3] -16.4% | [4] -11.9% | [5] -11.9% | [6] 12.7%

CC(C)N(CC(C)(C)O)C(=O)c1ccccc1
inactive: [1] -5.35% | [2] 11.7% | [3] 17.1% | [4] 6.1% | [5] -14.7% | [6] -8.4%

COc1cc2cnc3c4cc(OCc5ccccc5)ccc4ccc3c2cc1OC
inactive: [1] -10.1% | [2] 3.2% | [3] -1% | [4] 25.3% | [5] 14.2% | [6] -0.25%

COC(=O)C1C(O)C(C)C(O)C(C)(O)/C=C/C=C(C)C(=O)Nc2c(C)c(OC(C)=O)c3c(c2O)C(=O)C(C)=C2OCOC(=C23)C(C)=CC(C)(O)C(O)C(C)C1OC(C)=O (stereo unspecified)
inactive: [1] 4.6% | [2] -19.9% | [3] 5.5% | [4] 4.05% | [5] 3.05% | [6] 18.8%

CC(O)c1ccc[cH-]1.CC(O)c1ccc[cH-]1.[Fe+2] (stereo unspecified)
inactive: [1] -22% | [2] 4% | [3] -5.55% | [4] -33.1% | [5] 28.7% | [6] 5.7%

Cc1cc(=O)n2nc(CCl)sc2n1
inactive: [1] 9.65% | [2] 10.2% | [3] 6.15% | [4] -8% | [5] 11.3% | [6] 10.1%
